Experimental data reported in PubChem BioAssay (Tox21).
Inconclusive results are not listed. Activity calls are given as the source filed them. The call rests on the fitted dose curve; in most records, active means well fitted curve in the direction sought with a large enough effect in the repeat runs; inconclusive means weak or mixed curves; inactive means no such curve, though single readings can be large; an effect the other way counts as inactive or inconclusive.

How the values were obtained:
[1] = Caspase-3/7 induction in HepG2 cells by small molecules, qHTS assay (AID 1346978); further: on the % scale 0 is the no-effect control and ±100 the full control effect; nearly all actives have a fitted effect of over 15% in size
In short: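 Wild-type HepG2 cells, 2,000/well, settled 5 hr at 37 C and 5% CO2, then compound-treated for 17 hr; caspase-3/7 activity read by luminescent Caspase-Glo 3/7 after 30 min at room temperature.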

[2] = Caspase-3/7 induction in CHO-K1 cells by small molecules, qHTS cell viability counter screen (AID 1346979); further: nearly all actives have a fitted effect of over 35% in size; further: potency means the concentration at half of the fitted maximal effect; on activity change, negative = cytotoxicity: on the % scale 0 is the no-effect control and ±100 the full control effect
In short: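 Viability readout by fluorescence (CellTiter-Fluor) on wild-type CHO-K1 cells exposed for 16hr at 37C and 5% CO2 to compounds delivered in DMSO; reagent incubated 1hr before reading.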

[3] = Caspase-3/7 induction in CHO-K1 cells by small molecules, qHTS assay (AID 1346980); further: on the % scale 0 is the no-effect control and ±100 the full control effect; nearly all actives have a fitted effect of over 15% in size
In short: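 Wild-type CHO-K1 cells exposed to compounds for 17hr at 37 C, 5% CO2. Caspase-3/7 activity then measured by Caspase-Glo 3/7 luminescence after 30min at room temperature.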

[4] = Caspase-3/7 induction in HepG2 cells by small molecules, qHTS cell viability counter screen (AID 1346981); further: series mostly up to about 92 µM; on the % scale 0 is the no-effect control and ±100 the full control effect; nearly all actives have a fitted effect of over 30% in size
In short: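 Viability determined by CellTiter-Fluor fluorescence in HepG2 wells also used for the luminescent Caspase-Glo 3/7 read. Compounds were present for 16 hr at 37 C, 5% CO2 before reagent addition.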

[5] = target: Nuclear receptor subfamily 1 group I member 2 (Homo sapiens) (UniProt O75469); test: Human pregnane X receptor (PXR) small molecule agonists, qHTS assay (AID 1346982); further: nearly all actives have a fitted effect of over 35% in size; further: potency means the concentration at half of the fitted maximal effect; on activation: on the % scale 0 is the no-effect control and ±100 the full control effect
In short: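 Compound-induced hPXR transactivation of a CYP3A4 luciferase reporter was scored in HepG2 PXR-Luc cells over 24 hr at 37 C, 5% CO2, by luminescence.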

[6] = target: Cytochrome P450 2C19 (Homo sapiens) (UniProt P33261); test: Cytochrome P450 Family 2 Subfamily C Member 19 (CYP2C19) small molecule antagonists: luciferase reporter qHTS assay (AID 1671197); further: nearly all actives have a fitted effect of over 65% in size; further: potency means the concentration at half of the fitted maximal effect; on activity change, negative = inhibition: series mostly up to about 120 µM; on the % scale 0 is the no-effect control and ±100 the full control effect
In short: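 Luminescent readout of CYP2C19 activity: luciferin product detected 20 min after adding detection reagent. Before that, compound and enzyme-substrate mix preincubated 10 min at room temperature; NADPH-regenerating system started a 1 h, 37C reaction. Ketoconazole as positive control.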

[7] = target: Cytochrome P450 2C9 (Homo sapiens) (UniProt P11712); test: Cytochrome P450 Family 2 Subfamily C Member 9 (CYP2C9) small molecule antagonists: luciferase reporter qHTS assay (AID 1671198); further: nearly all actives have a fitted effect of over 50% in size; further: potency means the concentration at half of the fitted maximal effect; on activity change, negative = inhibition: series mostly up to about 120 µM; on the % scale 0 is the no-effect control and ±100 the full control effect
In short: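 P450-Glo proluciferin substrate with CYP2C9 enzyme; 10 min RT preincubation, then NADPH regeneration 1 h at 37C; luciferin detection reagent 20 min RT, luminescence in relative luminescence units.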

[8] = target: Voltage-gated inwardly rectifying potassium channel KCNH2 (Homo sapiens) (UniProt Q12809); test: Human Ether-a-go-go-Related Gene (hERG) channel small molecule antagonists: fluorescence cell-based qHTS assay (AID 1671200); further: nearly all actives have a fitted effect of over 50% in size; further: potency means the concentration at half of the fitted maximal effect
In short: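 Thallium served as the potassium surrogate; its influx into dye-loaded U2OS cells carrying the channel was measured by fluorescence over 2 min.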

[9] = target: Cytochrome P450 3A4 (Homo sapiens) (UniProt P08684); test: Cytochrome P450 Family 3 Subfamily A Member 4 (CYP3A4) small molecule antagonists: luciferase reporter qHTS assay (AID 1671201); further: nearly all actives have a fitted effect of over 50% in size; further: potency means the concentration at half of the fitted maximal effect
In short: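 Relative luminescence units after 20 min with luciferin detection reagent served as read-out. Beforehand, CYP3A4 turned over a proluciferin substrate for 1 h at room temperature with NADPH regeneration, following 10 min compound preincubation.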

[10] = target: Cytochrome P450 2D6 (Homo sapiens) (UniProt P10635); test: Cytochrome P450 Family 2 Subfamily D Member 6 (CYP2D6) small molecule antagonists: luciferase reporter qHTS assay (AID 1671196); further: nearly all actives have a fitted effect of over 50% in size; further: potency means the concentration at half of the fitted maximal effect
In short: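 Each well received CYP2D6 with its proluciferin substrate and chemical, sat 10 min, then got NADPH regeneration solution for 1 h at room temperature. Luminescence in RLU served as the activity measure.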

[11] = target: Cytochrome P450 1A2 (Homo sapiens) (UniProt P05177); test: Cytochrome P450 Family 1 Subfamily A Member 2 (CYP1A2) small molecule antagonists: luciferase reporter qHTS assay (AID 1671199); further: nearly all actives have a fitted effect of over 50% in size; further: potency means the concentration at half of the fitted maximal effect
In short: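 Enzymatic CYP1A2 assay, human, luminescent: 10 min compound–enzyme–substrate preincubation, 1 h NADPH-dependent turnover, 20 min detection step, room temperature throughout. Reduced light indicates lower CYP1A2 activity.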

[12] = target: Nuclear receptor subfamily 1 group I member 2 (Homo sapiens) (UniProt O75469); test: CYP3A4 induction through human pregnane X receptor (PXR) by small molecules, qHTS assay (AID 1346984); further: nearly all actives have a fitted effect of over 40% in size; further: potency means the concentration at half of the fitted maximal effect
In short: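 Readings come from a luciferase reporter: DPX-2 cells, which are HepG2 cotransfected with PXR and a CYP3A4-promoter construct, were exposed to test compounds for 24 h at 37C before One-Glo detection.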

[13] = target: Nuclear receptor subfamily 1 group I member 2 (Rattus norvegicus) (UniProt Q9R1A7); test: Rat pregnane X receptor (rPXR) activation by small molecules, qHTS assay (AID 1346983); settings: rPXR luciferase reporter cells, One-Glo luminescence, 24 h; max activation: hits give high values; further: on the % scale 0 is the no-effect control and ±100 the full control effect; nearly all actives have a fitted effect of over 20% in size
In short: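 Cell-based rPXR activation assay: rPXR cells, 2,000 per well, rested 5hr at 37 C, then exposed to compounds in DMSO for 24 hr at 37 C. Luciferase activity read by One-Glo luminescence after 30 min at room temperature.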

[14] = target: Nuclear receptor subfamily 1 group I member 2 (Homo sapiens) (UniProt O75469); test: Human pregnane X receptor (PXR) activation by small molecules, qHTS assay (AID 1346985); further: potency means the concentration at half of the fitted maximal effect; nearly all actives have a fitted effect of over 40% in size
In short: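 DPX-2 cells (HepG2 co-transfected with a PXR response element and a CYP3A4-promoter luciferase construct) were seeded at 2,000 per well, rested 5 hr at 37C, then exposed to DMSO-dissolved compounds for 24 hr. Activation was read as luciferase luminescence.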

Sequence of Nuclear receptor subfamily 1 group I member 2 (Homo sapiens) (O75469 whole entry, looked up): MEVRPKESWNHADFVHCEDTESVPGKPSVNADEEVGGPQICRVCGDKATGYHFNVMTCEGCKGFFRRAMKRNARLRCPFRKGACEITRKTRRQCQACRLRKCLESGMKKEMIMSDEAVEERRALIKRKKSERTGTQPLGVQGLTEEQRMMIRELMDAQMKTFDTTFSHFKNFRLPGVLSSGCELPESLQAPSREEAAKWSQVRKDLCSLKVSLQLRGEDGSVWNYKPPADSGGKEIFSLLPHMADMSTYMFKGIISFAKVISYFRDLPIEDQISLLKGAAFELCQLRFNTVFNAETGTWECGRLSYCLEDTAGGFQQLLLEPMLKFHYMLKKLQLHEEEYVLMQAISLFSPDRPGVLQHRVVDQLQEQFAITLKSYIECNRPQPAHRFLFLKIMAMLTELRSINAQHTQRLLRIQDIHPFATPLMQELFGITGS
Sequence of Cytochrome P450 2C19 (Homo sapiens) (P33261 whole entry, looked up): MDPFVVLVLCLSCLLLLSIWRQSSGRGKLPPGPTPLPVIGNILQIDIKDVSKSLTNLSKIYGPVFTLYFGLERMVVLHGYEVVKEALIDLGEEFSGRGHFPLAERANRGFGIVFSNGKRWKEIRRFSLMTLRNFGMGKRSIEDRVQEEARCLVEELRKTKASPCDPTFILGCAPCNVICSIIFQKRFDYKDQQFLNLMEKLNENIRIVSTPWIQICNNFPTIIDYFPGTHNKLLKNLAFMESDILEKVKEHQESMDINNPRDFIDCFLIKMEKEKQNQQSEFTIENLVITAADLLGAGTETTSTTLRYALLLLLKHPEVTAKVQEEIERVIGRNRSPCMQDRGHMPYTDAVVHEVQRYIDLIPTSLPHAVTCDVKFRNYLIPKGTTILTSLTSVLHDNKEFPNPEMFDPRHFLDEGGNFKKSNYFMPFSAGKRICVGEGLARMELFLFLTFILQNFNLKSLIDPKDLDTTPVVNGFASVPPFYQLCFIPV
Sequence of Cytochrome P450 3A4 (Homo sapiens) (P08684 whole entry, looked up): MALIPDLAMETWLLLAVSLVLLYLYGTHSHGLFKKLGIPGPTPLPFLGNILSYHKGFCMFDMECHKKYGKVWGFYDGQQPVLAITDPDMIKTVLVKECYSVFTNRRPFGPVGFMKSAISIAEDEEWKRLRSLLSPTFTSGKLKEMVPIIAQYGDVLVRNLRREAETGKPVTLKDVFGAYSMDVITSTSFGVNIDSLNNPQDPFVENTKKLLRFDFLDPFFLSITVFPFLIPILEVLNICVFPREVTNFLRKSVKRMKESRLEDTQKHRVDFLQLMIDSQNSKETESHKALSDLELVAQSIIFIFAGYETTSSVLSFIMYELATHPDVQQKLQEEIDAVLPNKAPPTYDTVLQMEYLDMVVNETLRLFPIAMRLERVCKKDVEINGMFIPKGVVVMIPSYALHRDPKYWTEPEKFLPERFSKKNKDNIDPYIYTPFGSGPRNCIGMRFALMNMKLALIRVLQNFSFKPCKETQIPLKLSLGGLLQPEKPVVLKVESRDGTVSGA
Sequence of Cytochrome P450 1A2 (Homo sapiens) (P05177 whole entry, looked up): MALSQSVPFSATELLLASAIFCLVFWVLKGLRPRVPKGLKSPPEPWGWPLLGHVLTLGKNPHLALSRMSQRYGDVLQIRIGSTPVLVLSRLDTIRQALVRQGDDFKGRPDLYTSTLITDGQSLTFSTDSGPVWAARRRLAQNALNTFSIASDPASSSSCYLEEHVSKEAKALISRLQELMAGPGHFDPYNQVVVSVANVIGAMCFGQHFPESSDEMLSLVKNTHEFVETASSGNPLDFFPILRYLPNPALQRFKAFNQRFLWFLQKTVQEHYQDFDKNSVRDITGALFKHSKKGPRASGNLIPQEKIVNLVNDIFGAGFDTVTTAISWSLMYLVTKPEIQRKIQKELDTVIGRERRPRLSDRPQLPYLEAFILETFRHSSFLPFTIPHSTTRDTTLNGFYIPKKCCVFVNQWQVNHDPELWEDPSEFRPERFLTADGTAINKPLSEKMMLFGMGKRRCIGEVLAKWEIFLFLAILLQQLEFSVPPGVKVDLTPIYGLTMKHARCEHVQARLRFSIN
Sequence of Cytochrome P450 2C9 (Homo sapiens) (P11712 whole entry, looked up): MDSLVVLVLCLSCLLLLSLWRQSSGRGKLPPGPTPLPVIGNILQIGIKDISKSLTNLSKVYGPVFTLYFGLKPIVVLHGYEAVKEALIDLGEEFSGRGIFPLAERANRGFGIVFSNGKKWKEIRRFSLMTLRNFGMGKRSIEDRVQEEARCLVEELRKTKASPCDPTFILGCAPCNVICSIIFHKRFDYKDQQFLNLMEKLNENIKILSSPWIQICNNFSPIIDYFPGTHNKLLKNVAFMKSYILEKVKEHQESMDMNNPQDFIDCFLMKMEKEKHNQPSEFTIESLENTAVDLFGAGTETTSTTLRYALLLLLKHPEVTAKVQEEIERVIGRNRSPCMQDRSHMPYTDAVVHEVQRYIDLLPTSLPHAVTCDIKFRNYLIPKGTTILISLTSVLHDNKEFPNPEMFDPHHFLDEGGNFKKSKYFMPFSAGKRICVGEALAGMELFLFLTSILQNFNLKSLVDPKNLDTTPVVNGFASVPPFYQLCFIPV
Sequence of Cytochrome P450 2D6 (Homo sapiens) (P10635 whole entry, looked up): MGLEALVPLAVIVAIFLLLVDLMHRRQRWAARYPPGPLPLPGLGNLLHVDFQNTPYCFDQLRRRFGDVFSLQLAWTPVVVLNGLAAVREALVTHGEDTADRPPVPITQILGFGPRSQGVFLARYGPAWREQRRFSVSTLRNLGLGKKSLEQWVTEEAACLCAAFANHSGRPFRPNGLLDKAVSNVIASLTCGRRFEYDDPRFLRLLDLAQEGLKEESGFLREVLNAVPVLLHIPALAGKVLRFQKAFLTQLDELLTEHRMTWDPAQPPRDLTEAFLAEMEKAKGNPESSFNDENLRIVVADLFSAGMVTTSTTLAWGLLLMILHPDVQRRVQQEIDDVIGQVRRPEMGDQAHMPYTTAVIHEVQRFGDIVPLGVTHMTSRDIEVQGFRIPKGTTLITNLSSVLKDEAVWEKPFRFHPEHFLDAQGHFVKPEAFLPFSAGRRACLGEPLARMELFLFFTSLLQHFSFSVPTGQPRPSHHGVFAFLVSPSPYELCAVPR
Sequence of Voltage-gated inwardly rectifying potassium channel KCNH2 (Homo sapiens) (Q12809 whole entry, looked up): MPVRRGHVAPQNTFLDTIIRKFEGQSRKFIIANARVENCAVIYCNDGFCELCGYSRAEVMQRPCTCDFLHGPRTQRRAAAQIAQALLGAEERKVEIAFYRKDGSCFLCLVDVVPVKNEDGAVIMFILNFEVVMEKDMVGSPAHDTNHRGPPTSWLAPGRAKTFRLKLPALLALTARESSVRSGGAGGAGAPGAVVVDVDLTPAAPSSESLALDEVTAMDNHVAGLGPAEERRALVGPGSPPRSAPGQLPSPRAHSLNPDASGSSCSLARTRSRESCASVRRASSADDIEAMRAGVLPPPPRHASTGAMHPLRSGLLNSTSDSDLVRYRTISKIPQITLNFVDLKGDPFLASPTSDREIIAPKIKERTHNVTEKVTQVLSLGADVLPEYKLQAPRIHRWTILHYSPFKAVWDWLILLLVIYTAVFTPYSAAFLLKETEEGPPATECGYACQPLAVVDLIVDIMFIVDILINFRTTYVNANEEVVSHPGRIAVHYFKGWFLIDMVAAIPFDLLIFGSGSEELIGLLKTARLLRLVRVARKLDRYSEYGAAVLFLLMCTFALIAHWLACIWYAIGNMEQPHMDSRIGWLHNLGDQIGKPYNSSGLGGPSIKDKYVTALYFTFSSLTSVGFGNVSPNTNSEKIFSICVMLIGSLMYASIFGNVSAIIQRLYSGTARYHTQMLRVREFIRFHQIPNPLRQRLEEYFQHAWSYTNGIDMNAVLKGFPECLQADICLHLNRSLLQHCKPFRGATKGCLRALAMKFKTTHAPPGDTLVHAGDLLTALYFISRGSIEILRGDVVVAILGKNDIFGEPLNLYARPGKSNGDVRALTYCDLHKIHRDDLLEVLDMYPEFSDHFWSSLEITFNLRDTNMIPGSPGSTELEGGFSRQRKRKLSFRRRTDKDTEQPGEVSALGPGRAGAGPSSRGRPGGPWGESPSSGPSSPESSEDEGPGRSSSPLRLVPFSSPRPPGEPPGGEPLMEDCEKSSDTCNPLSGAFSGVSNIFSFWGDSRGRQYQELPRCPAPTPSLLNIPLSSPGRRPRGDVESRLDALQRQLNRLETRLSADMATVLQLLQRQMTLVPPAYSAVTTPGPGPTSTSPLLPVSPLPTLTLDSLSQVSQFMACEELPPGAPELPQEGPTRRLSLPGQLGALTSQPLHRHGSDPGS
Sequence of Nuclear receptor subfamily 1 group I member 2 (Rattus norvegicus) (Q9R1A7 whole entry, looked up): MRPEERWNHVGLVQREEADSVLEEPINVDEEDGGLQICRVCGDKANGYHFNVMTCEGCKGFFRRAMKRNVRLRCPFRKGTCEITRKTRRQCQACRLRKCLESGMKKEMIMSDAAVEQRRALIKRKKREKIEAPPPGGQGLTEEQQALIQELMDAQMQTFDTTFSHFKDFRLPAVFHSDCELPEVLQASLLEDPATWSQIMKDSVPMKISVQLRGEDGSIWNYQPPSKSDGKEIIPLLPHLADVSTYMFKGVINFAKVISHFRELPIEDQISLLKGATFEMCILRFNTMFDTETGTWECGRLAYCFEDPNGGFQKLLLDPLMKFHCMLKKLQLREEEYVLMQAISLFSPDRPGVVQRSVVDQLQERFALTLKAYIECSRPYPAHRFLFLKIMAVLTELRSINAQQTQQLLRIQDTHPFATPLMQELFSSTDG

CCCCCCCCCOC(C)=O
inactive: Potency [1] | Potency [2] | outcome [3] | Potency [4] | Potency [5] | Potency [6] | Potency [7] | Potency [8]

CCCCCCOC(=O)C(C)C
inactive: Potency [1] | Potency [2] | outcome [3] | Potency [4] | Potency [5] | Potency [7] | Potency [8] | Potency [9]

CC(C)C(OC(=O)c1ccccc1)C(C)(C)COC(=O)c1ccccc1 (stereo not given)
active: Potency [6] 6.33 µM | Potency [7] 2 µM | Potency [11] 35.6 µM
inactive: Potency [1] | Potency [2] | outcome [3] | Potency [4] | Potency [10] | Potency [9]

Cc1oc(C)c(C(=O)Nc2ccccc2)c1C
active: Potency [2] 27.3 µM | Potency [10] 56.4 µM | Potency [6] 35.6 µM | Potency [7] 35.6 µM | Potency [11] 15.9 µM
inactive: Potency [1] | outcome [3] | Potency [4] | Potency [8]

c1ccc(COCc2ccccc2)cc1
inactive: Potency [1] | Potency [2] | outcome [3] | Potency [4] | Potency [5] | Potency [11] | Potency [8] | Potency [9]

C[C@@H]1C[C@H]2[C@@H]3CCC4=CC(=O)C=C[C@]4(C)[C@@]3(F)[C@@H](O)C[C@]2(C)[C@@]1(O)C(=O)CO
inactive: Potency [1] | Potency [2] | outcome [3] | Potency [4] | Potency [8]

CO[Si](C)(OC)OC
inactive: Potency [1] | Potency [2] | outcome [3] | Potency [4] | Potency [5] | Potency [6] | Potency [7] | Potency [8]
active: Potency [9] 4.91 µM

Cc1nccn1-c1ccc(Sc2cccc(C3(C(N)=O)CCOCC3)c2)cc1
inactive: Potency [1] | outcome [3]
active: Potency [2] 7.7 µM | Potency [5] 13.7 µM | Potency [10] 35.6 µM | Potency [6] 20 µM | Potency [7] 5.64 µM | Potency [9] 7.96 µM

CC1(C)O[C@@H]2C[C@H]3[C@@H]4CCC5=CC(=O)C=C[C@]5(C)[C@H]4[C@@H](O)C[C@]3(C)[C@]2(C(=O)CO)O1
inactive: Potency [1] | Potency [2] | outcome [3] | Potency [4] | Potency [6] | Potency [11] | Potency [8]
active: Potency [12] 1.58 µM | Potency [10] 38.9 µM | Potency [9] 3.47 µM

CCC(=O)Oc1ccc(/C(CC)=C(\CC)c2ccc(OC(=O)CC)cc2)cc1
active: Potency [2] 61.1 µM
inactive: Potency [1] | outcome [3] | Potency [4] | Potency [10] | Potency [6] | Potency [7] | Potency [11] | Potency [8] | Potency [9]

O=C(O)c1ccccc1NCCc1ccccc1
inactive: Potency [1] | Potency [2] | outcome [3] | Potency [4] | Potency [6] | Potency [8]
active: Potency [5] 23.7 µM | Potency [7] 13.8 µM

C[Si](NC1CCCCC1)(NC1CCCCC1)NC1CCCCC1
inactive: Potency [1] | Potency [2] | outcome [3] | Potency [4] | Potency [5] | Potency [6] | Potency [8] | Potency [9]

CCOC(=O)c1ccccc1OC
active: Potency [6] 79.6 µM | Potency [11] 35.6 µM
inactive: Potency [1] | Potency [2] | outcome [3] | Potency [5] | Potency [10] | Potency [7] | Potency [8] | Potency [9]

CCOc1cc(N)c(Cl)cc1C(=O)NCC1CN(Cc2ccc(F)cc2)CCO1 (stereo not given)
inactive: Potency [1] | Potency [2] | outcome [3] | max activation [13] 0.0903% | Potency [12] | Potency [10]
active: Potency [5] 5.31 µM | Potency [14] 12.6 µM | Potency [6] 3.47 µM | Potency [11] 1.55 µM

CCCCN(CCCC)C(=S)SSC(=S)N(CCCC)CCCC
active: Potency [2] 27 µM | Potency [5] 30.3 µM | Potency [6] 17.7 µM | Potency [7] 2.8 µM | Potency [11] 35.2 µM | Potency [9] 5.58 µM
inactive: Potency [1] | outcome [3] | Potency [4]

CCOC(=O)C(C)Oc1ccc(Oc2nc3ccc(Cl)cc3o2)cc1 (stereo not given)
inactive: Potency [1] | Potency [2] | outcome [3] | Potency [4]
active: Potency [6] 31.7 µM | Potency [7] 39.9 µM | Potency [11] 31.7 µM | Potency [8] 34.7 µM

C=CC(C)=CCC=C(C)C
active: Potency [7] 63.3 µM
inactive: Potency [1] | Potency [2] | outcome [3] | Potency [4] | Potency [10] | Potency [8]

CC(N)CN (stereo not given)
inactive: Potency [1] | Potency [2] | outcome [3] | Potency [4] | Potency [5] | Potency [11] | Potency [8] | Potency [9]
active: Potency [6] 60.5 µM

CC(Cl)C(Cl)Cl (stereo not given)
active: Potency [6] 31.2 µM
inactive: Potency [1] | Potency [2] | outcome [3] | Potency [4] | Potency [5] | Potency [8] | Potency [9]

CCCC(=O)O[C@]1(C(=O)COC(=O)CC)CC[C@H]2[C@@H]3CCC4=CC(=O)CC[C@]4(C)[C@H]3[C@@H](O)C[C@@]21C
inactive: caspase activation [1] -2.33% [at 19 µM] | activity change, negative = cytotoxicity [2] 11.7% [at 19 µM] | activity change, negative = cytotoxicity [4] 3.19% [at 19 µM] | activation [5] -1.9% [at 19 µM] | activity change, negative = inhibition [6] -11.3% [at 23.6 µM] | activity change, negative = inhibition [7] 11.6% [at 23.6 µM] | Potency [11] | activity change, negative = inhibition [8] 4.88% [at 15.8 µM] | activity change, negative = inhibition [9] 1.97% [at 23.6 µM]
